Measured values from PubChem BioAssay.
The source made the active and inactive calls.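 The calls were made as follows, unless noted: active = normalized viability below 100% at a tested concentration; inactive = the rest.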

How the values were obtained:
[1] = sensitizers of A549 cells to miR-34 induction, primary screen, imaging, A549 dox-inducible miR-34, nuclei and caspase counts (AID 1347080;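 active = compounds whose cell count with miR-34 switched on is under 0.7 times the count with it off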); settings: A549 miR-34 inducible, Hoechst nuclei count, 48 h
[2] = survival rescue of mitochondrial mutant cells in low glucose, primary screen, MELAS cybrids, Rieske KO mouse fibroblasts, CellTiter-Glo (AID 1508586;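 active = mean z-score across replicates of 1.96 or higher in either the MELAS or the Rieske mutant cell line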;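 also: z relative to plate mean and SD of compound and empty wells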)
[3] = ovarian cancer cell viability with rucaparib, profiling panel, oncology-focused library, rucaparib conditional (AID 1508598); settings: patient-derived ovarian cancer cells, CellTiter-Glo viability, 144 h, stronger effect = lower value
[4] = stronger effect = lower value, cell number ratio, induced over uninduced
[5] = measured here: relative caspase fold change +Dox/-Dox
[6] = measured here: total cells with miR-34 induction, stronger effect = lower value
[7] = measured here: total cells without miR-34 induction
[8] = MELAS cybrid survival, CellTiter-Glo 48 h, stronger effect = higher value
[9] = Rieske KO mouse fibroblast survival, CellTiter-Glo 72 h
[10] = at 0.000305 µM, OCI-C5x cells, with rucaparib 10 µM, 100% = cells with rucaparib alone
[11] = at 0.000305 µM, OCI-C5x cells, without rucaparib
[12] = at 0.000305 µM, OCI-P5x cells, with rucaparib 20 µM, 100% = cells with rucaparib alone
[13] = at 0.000305 µM, OCI-P5x cells, without rucaparib
[14] = at 0.00122 µM, OCI-C5x cells, with rucaparib 10 µM, 100% = cells with rucaparib alone
[15] = at 0.00122 µM, OCI-C5x cells, without rucaparib
[16] = at 0.00122 µM, OCI-P5x cells, with rucaparib 20 µM, 100% = cells with rucaparib alone
[17] = at 0.00122 µM, OCI-P5x cells, without rucaparib
[18] = at 0.00488 µM, OCI-C5x cells, with rucaparib 10 µM, 100% = cells with rucaparib alone
[19] = at 0.00488 µM, OCI-C5x cells, without rucaparib
[20] = at 0.00488 µM, OCI-P5x cells, with rucaparib 20 µM, 100% = cells with rucaparib alone
[21] = at 0.00488 µM, OCI-P5x cells, without rucaparib
[22] = at 0.0195 µM, OCI-C5x cells, with rucaparib 10 µM, 100% = cells with rucaparib alone
[23] = at 0.0195 µM, OCI-C5x cells, without rucaparib
[24] = at 0.0195 µM, OCI-P5x cells, with rucaparib 20 µM, 100% = cells with rucaparib alone
[25] = at 0.0195 µM, OCI-P5x cells, without rucaparib
[26] = at 0.0781 µM, OCI-C5x cells, with rucaparib 10 µM, 100% = cells with rucaparib alone
[27] = at 0.0781 µM, OCI-C5x cells, without rucaparib
[28] = at 0.0781 µM, OCI-P5x cells, with rucaparib 20 µM, 100% = cells with rucaparib alone
[29] = at 0.0781 µM, OCI-P5x cells, without rucaparib
[30] = at 0.313 µM, OCI-C5x cells, with rucaparib 10 µM, 100% = cells with rucaparib alone
[31] = at 0.313 µM, OCI-C5x cells, without rucaparib
[32] = at 0.313 µM, OCI-P5x cells, with rucaparib 20 µM, 100% = cells with rucaparib alone
[33] = at 0.313 µM, OCI-P5x cells, without rucaparib
[34] = at 1.25 µM, OCI-C5x cells, with rucaparib 10 µM, 100% = cells with rucaparib alone
[35] = at 1.25 µM, OCI-C5x cells, without rucaparib
[36] = at 1.25 µM, OCI-P5x cells, with rucaparib 20 µM, 100% = cells with rucaparib alone
[37] = at 1.25 µM, OCI-P5x cells, without rucaparib
[38] = at 5 µM, OCI-C5x cells, with rucaparib 10 µM, 100% = cells with rucaparib alone
[39] = at 5 µM, OCI-C5x cells, without rucaparib
[40] = at 5 µM, OCI-P5x cells, with rucaparib 20 µM, 100% = cells with rucaparib alone
[41] = at 5 µM, OCI-P5x cells, without rucaparib

CC(=O)O[C@@]1(C(C)=O)CC[C@H]2[C@@H]3C=C(C)C4=CC(=O)CC[C@]4(C)[C@@H]3CC[C@@]21C
7070: cell count [1, 7]
0.339: z-score [2, 9]
0.828: fold change [1, 5]
inactive: fold change [1, 4] 0.871 | z-score [2, 8] -0.515 | viability [3, 11] 104% | viability [3, 13] 104% | viability [3, 14] 107% | viability [3, 17] 100% | viability [3, 18] 102% | viability [3, 19] 101% | viability [3, 22] 100% | viability [3, 28] 100% | viability [3, 29] 100% | viability [3, 30] 116% | viability [3, 34] 116% | viability [3, 38] 111%
active: viability [3, 10] 94.9% | viability [3, 12] 96.4% | viability [3, 15] 97.6% | viability [3, 16] 99.8% | viability [3, 20] 99.9% | viability [3, 21] 96.3% | viability [3, 23] 99.3% | viability [3, 24] 96.9% | viability [3, 25] 93.1% | viability [3, 26] 98.1% | viability [3, 27] 94.7% | viability [3, 31] 90.3% | viability [3, 32] 92.2% | viability [3, 33] 89.7% | viability [3, 35] 92.1% | viability [3, 36] 89.9% | viability [3, 37] 82.2% | viability [3, 39] 93.9% | viability [3, 40] 84.5% | viability [3, 41] 82.1%
6160: cell count [1, 6]

Cc1[nH]c(C=C2C(=O)Nc3ccc(S(=O)(=O)N(C)c4cccc(Cl)c4)cc32)c(C)c1C(=O)N1CCN(C)CC1
3230: cell count [1, 7]
0.91: fold change [1, 5]
active: viability [3, 16] 92.9% | viability [3, 17] 98.8% | viability [3, 20] 89.6% | viability [3, 21] 96.9% | viability [3, 24] 96.9% | viability [3, 25] 94.2% | viability [3, 41] 58.4%
-1.1: z-score [2, 9]
3050: cell count [1, 6]
inactive: fold change [1, 4] 0.944 | z-score [2, 8] -0.734 | viability [3, 10] 109% | viability [3, 11] 113% | viability [3, 12] 106% | viability [3, 13] 104% | viability [3, 14] 117% | viability [3, 15] 112% | viability [3, 18] 118% | viability [3, 19] 113% | viability [3, 22] 116% | viability [3, 23] 126% | viability [3, 26] 120% | viability [3, 27] 125% | viability [3, 28] 104% | viability [3, 29] 102% | viability [3, 30] 122% | viability [3, 31] 131% | viability [3, 32] 113% | viability [3, 33] 107% | viability [3, 34] 138% | viability [3, 35] 151% | viability [3, 36] 114% | viability [3, 37] 107% | viability [3, 38] 133% | viability [3, 39] 126% | viability [3, 40] 102%

COc1ccccc1-c1cc(Nc2cccc(CS(N)(=O)=O)c2)ncn1
0.462: fold change [1, 5]
4080: cell count [1, 7]
-1.46: z-score [2, 9]
inactive: fold change [1, 4] 0.955 | z-score [2, 8] -0.3 | viability [3, 10] 125% | viability [3, 11] 105% | viability [3, 14] 122% | viability [3, 18] 127% | viability [3, 19] 107% | viability [3, 20] 103% | viability [3, 22] 126% | viability [3, 23] 117% | viability [3, 24] 103% | viability [3, 26] 126% | viability [3, 27] 115% | viability [3, 28] 100% | viability [3, 29] 102% | viability [3, 30] 111% | viability [3, 31] 102% | viability [3, 34] 125% | viability [3, 35] 110% | viability [3, 38] 105%
3900: cell count [1, 6]
active: viability [3, 12] 92.8% | viability [3, 13] 91.1% | viability [3, 15] 98.9% | viability [3, 16] 96.8% | viability [3, 17] 90.1% | viability [3, 21] 95.2% | viability [3, 25] 97.6% | viability [3, 32] 93.6% | viability [3, 33] 99.6% | viability [3, 36] 91.1% | viability [3, 37] 94.8% | viability [3, 39] 99.7% | viability [3, 40] 64.2% | viability [3, 41] 74.8%

C=C[C@@]1(C)CC(OC(=O)CSC2C[C@H]3CC[C@@H](C2)N3C)[C@]2(C)C(C)CC[C@]3(CCC(=O)[C@H]32)C(C)C1O (stereo not given in full)
7910: cell count [1, 7]
5.36: z-score [2, 9]
7780: cell count [1, 6]
active: z-score [2, 8] 2.23
inactive: fold change [1, 4] 0.984
1.2: fold change [1, 5]

CCCc1ccc(OCC(=O)N(Cc2nc(-c3cccnc3)no2)C(C)C)cc1
inactive: fold change [1, 4] 0.834 | z-score [2, 8] -0.333 | viability [3, 10] 116% | viability [3, 11] 115% | viability [3, 13] 106% | viability [3, 14] 125% | viability [3, 15] 122% | viability [3, 16] 102% | viability [3, 18] 129% | viability [3, 19] 104% | viability [3, 20] 105% | viability [3, 21] 101% | viability [3, 22] 118% | viability [3, 23] 110% | viability [3, 25] 102% | viability [3, 26] 134% | viability [3, 27] 114% | viability [3, 28] 104% | viability [3, 29] 103% | viability [3, 30] 120% | viability [3, 31] 110% | viability [3, 33] 101%
0.57: fold change [1, 5]
active: viability [3, 12] 98% | viability [3, 17] 98.6% | viability [3, 24] 97.5% | viability [3, 32] 98.3%
0.238: z-score [2, 9]
6670: cell count [1, 6]
7990: cell count [1, 7]
